# Laboratory results as given in the supplement of paper PMC9794691.
# How the values were obtained:
# H1975 [1] = assay: area under confluence curve of compound monotherapy; compare to DMSO control AUC of the same experiment (AUC (confluence x time, arbitrary))
# In short: (§1)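 EGFR-mutant adenocarcinoma lines (RPMI 1640, 10% FBS, 37 °C, 5% CO2) were seeded at 20,000–30,000 cells/well in 48-well plates and next day given test compound alone at one dose (highest with <50% parental inhibition, or 1 uM), refreshed after PBS washes every 3–4 days, then drug-free from DTP stage (10–21 days). IncuCyte confluence was tracked until EGFR-inhibitor-only wells regrew. Area under the confluence curve came from Prism (median of triplicates where run), beside same-experiment vehicle AUC.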
# HCC2279 [2] = assay: as above
# In short: as §1
# HCC2935 [3] = assay: as above
# In short: as §1
# HCC4006 [4] = assay: as above
# In short: as §1
# HCC827 [5] = assay: as above
# In short: as §1
# II-18 [6] = assay: as above
# In short: as §1
# PC9 = assay: area under confluence curve of osimertinib + compound combination regimen (DTP regrowth); compare to osimertinib-only DTP control AUC of the same experiment (AUC (confluence x time, arbitrary)); conditions: test compound dose 1000 nM
# In short: (§2)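 Two schedules were compared in EGFR-mutant NSCLC lines. In one, the EGFR inhibitor and a fixed-dose test compound were given together up to the persister stage (10–21 days), followed by drug-free medium. In the other, the inhibitor alone came first and the test compound second. Prism calculated the area under the IncuCyte confluence–time curve, taking the median of triplicates where these were available.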
# H1975 [7] = assay: as above; conditions: test compound dose 1000 nM, DMSO control AUC in same experiment: 15857
# In short: as §2
# HCC2279 [8] = assay: as above; conditions: test compound dose 1000 nM, DMSO control AUC in same experiment: 14404
# In short: as §2
# HCC2935 [9] = assay: as above; conditions: test compound dose 1000 nM, DMSO control AUC in same experiment: 19215
# In short: as §2
# HCC4006 [10] = assay: as above; conditions: test compound dose 1000 nM, DMSO control AUC in same experiment: 18415
# In short: as §2
# HCC827 [11] = assay: as above; conditions: test compound dose 1000 nM, DMSO control AUC in same experiment: 21320
# In short: as §2
# II-18 [12] = assay: as above; conditions: test compound dose 1000 nM, DMSO control AUC in same experiment: 11834
# In short: as §2
# [13] = dosing schedule: sequential, osimertinib-only DTP control AUC in same experiment: 22968
# [14] = dosing schedule: upfront, osimertinib-only DTP control AUC in same experiment: 27164
# [15] = dosing schedule: sequential, osimertinib-only DTP control AUC in same experiment: 26096
# [16] = dosing schedule: upfront, osimertinib-only DTP control AUC in same experiment: 33120
# [17] = dosing schedule: sequential, osimertinib-only DTP control AUC in same experiment: 22314
# [18] = dosing schedule: upfront, osimertinib-only DTP control AUC in same experiment: 29846
# [19] = dosing schedule: sequential, osimertinib-only DTP control AUC in same experiment: 12791
# [20] = dosing schedule: upfront, osimertinib-only DTP control AUC in same experiment: 17269
# [21] = dosing schedule: sequential, osimertinib-only DTP control AUC in same experiment: 15330
# [22] = dosing schedule: upfront, osimertinib-only DTP control AUC in same experiment: 20798
# [23] = dosing schedule: sequential, osimertinib-only DTP control AUC in same experiment: 8624
# [24] = dosing schedule: upfront, osimertinib-only DTP control AUC in same experiment: 10856
compound,measurement,setting,value
Cc1nc(N2CCC3(CC2)CO[C@@H](C)[C@H]3N)c(CO)nc1-c1cccc(Cl)c1Cl,area under confluence curve,"H1975 [1]; 1000 nM, DMSO control AUC in same experiment: 15857",17200
same,area under confluence curve,"HCC2279 [2]; 1000 nM, DMSO control AUC in same experiment: 14404",12100
same,area under confluence curve,"HCC2935 [3]; 1000 nM, DMSO control AUC in same experiment: 19215",19100
same,area under confluence curve,"HCC4006 [4]; 1000 nM, DMSO control AUC in same experiment: 18415",19200
same,area under confluence curve,"HCC827 [5]; 1000 nM, DMSO control AUC in same experiment: 21320",14900
same,area under confluence curve,"II-18 [6]; 1000 nM, DMSO control AUC in same experiment: 11834",3600
CCN1CCN(Cc2ccc(Nc3ncc(F)c(-c4cc(F)c5nc(C)n(C(C)C)c5c4)n3)nc2)CC1 [Abemaciclib],area under confluence curve,"H1975 [1]; 100 nM, DMSO control AUC in same experiment: 14522",13800
same,area under confluence curve,"HCC2279 [2]; 100 nM, DMSO control AUC in same experiment: 27284",22900
same,area under confluence curve,"HCC2935 [3]; 100 nM, DMSO control AUC in same experiment: 11459",8290
same,area under confluence curve,"HCC4006 [4]; 100 nM, DMSO control AUC in same experiment: 10921",9680
same,area under confluence curve,"HCC827 [5]; 100 nM, DMSO control AUC in same experiment: 48895",48500
same,area under confluence curve,"II-18 [6]; 100 nM, DMSO control AUC in same experiment: 13556",14000
COc1cc(CCc2cc(NC(=O)c3ccc(N4CC(C)NC(C)C4)cc3)n[nH]2)cc(OC)c1 (configuration not stated),area under confluence curve,"H1975 [1]; 1000 nM, DMSO control AUC in same experiment: 14522",17400
same,area under confluence curve,"HCC2279 [2]; 1000 nM, DMSO control AUC in same experiment: 29252",28700
same,area under confluence curve,"HCC2935 [3]; 1000 nM, DMSO control AUC in same experiment: 11459",11000
same,area under confluence curve,"HCC4006 [4]; 1000 nM, DMSO control AUC in same experiment: 16794",15300
same,area under confluence curve,"HCC827 [5]; 1000 nM, DMSO control AUC in same experiment: 43928",46400
same,area under confluence curve,"II-18 [6]; 1000 nM, DMSO control AUC in same experiment: 23373",19700
O=C([C@@H](Cc1cccc(C(F)(F)F)c1)NS(=O)(=O)c1cc(F)c2c(c1)CCNC2)N1CCCC1 + C=CC(=O)Nc1cc(Nc2nccc(-c3cn(C)c4ccccc34)n2)c(OC)cc1N(C)CCN(C)C [osimertinib],area under confluence curve,"PC9; dosing schedule: sequential, osimertinib-only DTP control AUC in same experiment: 10968, DMSO control AUC in same experiment: 21594",10000
same,area under confluence curve,"PC9; dosing schedule: upfront, osimertinib-only DTP control AUC in same experiment: 17834, DMSO control AUC in same experiment: 21594",13600
CCOC(=O)c1ccnc(CNCC(=O)N(CC)CCN(C)C)c1 + C=CC(=O)Nc1cc(Nc2nccc(-c3cn(C)c4ccccc34)n2)c(OC)cc1N(C)CCN(C)C [osimertinib],area under confluence curve,"PC9; dosing schedule: sequential, osimertinib-only DTP control AUC in same experiment: 3562, DMSO control AUC in same experiment: 31840",3420
same,area under confluence curve,"PC9; dosing schedule: upfront, osimertinib-only DTP control AUC in same experiment: 19015, DMSO control AUC in same experiment: 31840",16700
C[C@@H](Oc1cc(-c2cnn(C3CCNCC3)c2)cnc1N)c1c(Cl)ccc(F)c1Cl [Crizotinib] + C=CC(=O)Nc1cc(Nc2nccc(-c3cn(C)c4ccccc34)n2)c(OC)cc1N(C)CCN(C)C [osimertinib],area under confluence curve,H1975 [7]; [13],9770
same,area under confluence curve,H1975 [7]; [14],9330
same,area under confluence curve,HCC2279 [8]; [15],23100
same,area under confluence curve,HCC2279 [8]; [16],32900
same,area under confluence curve,HCC2935 [9]; [17],21400
same,area under confluence curve,HCC2935 [9]; [18],33400
same,area under confluence curve,HCC4006 [10]; [19],12500
same,area under confluence curve,HCC4006 [10]; [20],13000
same,area under confluence curve,HCC827 [11]; [21],10400
same,area under confluence curve,HCC827 [11]; [22],15000
same,area under confluence curve,II-18 [12]; [23],1450
same,area under confluence curve,II-18 [12]; [24],10800
same,area under confluence curve,"PC9; dosing schedule: sequential, osimertinib-only DTP control AUC in same experiment: 15001, DMSO control AUC in same experiment: 22064",8360
same,area under confluence curve,"PC9; dosing schedule: upfront, osimertinib-only DTP control AUC in same experiment: 24924, DMSO control AUC in same experiment: 22064",7510
Cc1nc(N2CCC3(CC2)CO[C@@H](C)[C@H]3N)c(CO)nc1-c1cccc(Cl)c1Cl + C=CC(=O)Nc1cc(Nc2nccc(-c3cn(C)c4ccccc34)n2)c(OC)cc1N(C)CCN(C)C [osimertinib],area under confluence curve,H1975 [7]; [13],15500
same,area under confluence curve,H1975 [7]; [14],17800
same,area under confluence curve,HCC2279 [8]; [15],16900
same,area under confluence curve,HCC2279 [8]; [16],21000
same,area under confluence curve,HCC2935 [9]; [17],19500
same,area under confluence curve,HCC2935 [9]; [18],27200
same,area under confluence curve,HCC4006 [10]; [19],9900
same,area under confluence curve,HCC4006 [10]; [20],14300
same,area under confluence curve,HCC827 [11]; [21],6150
same,area under confluence curve,HCC827 [11]; [22],13400
same,area under confluence curve,II-18 [12]; [23],2640
same,area under confluence curve,II-18 [12]; [24],3200
same,area under confluence curve,"PC9; dosing schedule: sequential, osimertinib-only DTP control AUC in same experiment: 10671, DMSO control AUC in same experiment: 21678",9600
same,area under confluence curve,"PC9; dosing schedule: sequential, osimertinib-only DTP control AUC in same experiment: 13130, DMSO control AUC in same experiment: 20567",7660
same,area under confluence curve,"PC9; dosing schedule: upfront, osimertinib-only DTP control AUC in same experiment: 18577, DMSO control AUC in same experiment: 20567",13500
same,area under confluence curve,"PC9; dosing schedule: upfront, osimertinib-only DTP control AUC in same experiment: 19512, DMSO control AUC in same experiment: 21678",10500
